High-throughput results from PubChem.
D1 antag: Antagonist of Human D 1 Dopamine Receptor: qHTS; AID 504652, 2011; 360,000 tested, 3.2% active; HEK293 TREx D1 cells, calcium flux, dopamine EC80; active compounds read low; activity change, negative = inhibition, % at 10 µM; D(1A) dopamine receptor (Homo sapiens), P21728; in the data active means activity change below about -30%; further: on the % scale 0 is the no-effect control and ±100 the full control effect
Target sequence (P21728 whole entry, looked up): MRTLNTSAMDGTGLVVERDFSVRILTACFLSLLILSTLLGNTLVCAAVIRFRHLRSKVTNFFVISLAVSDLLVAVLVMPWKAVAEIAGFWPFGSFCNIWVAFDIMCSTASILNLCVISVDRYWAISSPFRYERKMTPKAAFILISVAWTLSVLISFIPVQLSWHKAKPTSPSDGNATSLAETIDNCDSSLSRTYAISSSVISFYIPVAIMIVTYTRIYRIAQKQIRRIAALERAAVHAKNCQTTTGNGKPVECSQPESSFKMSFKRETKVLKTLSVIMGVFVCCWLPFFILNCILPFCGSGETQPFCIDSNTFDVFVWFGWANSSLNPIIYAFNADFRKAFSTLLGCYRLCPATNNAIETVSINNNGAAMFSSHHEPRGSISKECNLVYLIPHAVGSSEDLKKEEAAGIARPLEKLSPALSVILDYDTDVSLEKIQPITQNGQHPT
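HEK293 T-REx cells expressing inducible, force-coupled D1 receptor; no-wash Ca dye, 30–90 min RT. Cmpd → 180 s read at 1 Hz → EC80 DA → 180 s read.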
TRHR ag: qHTS for Small Molecule Agonists and Allosteric Enhancers of Human TRH Receptor: Primary Screen for Agonists; Thyrotropin-releasing hormone receptor (Homo sapiens), P34981; TRHR cells, calcium flux fluo-8, FDSS agonist mode; activation, % at 2 µM; 360,000 tested, 0.18% active; further: 0% is about no effect
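TRHR-expressing cells loaded with fluo-8 calcium dye; 23 nL library compound pin-transferred, kinetic FDSS fluorescence (Ex 480/Em 530) recorded about 180 s for agonist-induced calcium release, before a 10 nM TRH EC20 addition for potentiator mode.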
TRHR enhancer: qHTS for Small Molecule Agonists and Allosteric Enhancers of Human TRH Receptor: Primary Screen for Enhancers; 360,000 tested, 0.66% active; TRHR cells, fluo-8 calcium fluorescence, EC20 TRH enhancement; AID 493056, 2011; enhancement, % at 2 µM; in the data active means enhancement above about 30%; further: 0% is about no effect
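TRHR-expressing cells loaded with fluo-8 calcium dye were read kinetically (ex 480/em 530) during compound addition, then stimulated with an EC20 of TRH (10 nM final). Enhancement of the Gq-mediated intracellular calcium response was scored.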
D1 PAM: Potentiators of Human D1 Dopamine Receptor: qHTS. potentiation, % at 10 µM. 360,000 tested, 0.036% active. D(1A) dopamine receptor (Homo sapiens), P21728. HEK293 TREx D1 cells, calcium flux, dopamine EC20 potentiation; in the data active means potentiation above about 30%; further: 0% is about no effect
D1 agonist: Allosteric Agonists of the Human D1 Dopamine Receptor: qHTS | D(1A) dopamine receptor (Homo sapiens), P21728 | AID 504660, 2011 | 360,000 tested, 1% active | HEK293 T-REx D1 cells, calcium flux, agonist mode | activation, % at 2 µM; further: 0% is about no effect
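Tetracycline-induced HEK293 TREx D1 cells, force-coupled to calcium signalling, were dye-loaded with a no-wash calcium kit. Compound was pin-added after a 10 s baseline. Fluorescence was read kinetically at 1 cycle/s for 180 s, with calcium rises flagged as agonism.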
An asterisk follows results filed as active; . = no result shown; ! = a repeat was not active. Sampled rows, rich in hits. Any-hit rate of the full collection: about 4.6%. Unless noted, no stated cut-off is given here; in the data, active means activation above about 30%; inactive means the rest.

SMILES	D1 antag	TRHR ag	TRHR enhancer	D1 PAM	D1 agonist
Cc1ccc(N2CC(NC(=O)/C=C\c3ccc4c(c3)OCO4)CC2=O)cc1 (stereo unspecified)	.	0	1	1	-3
Cc1ccc(NC(=O)[C@H](CSCc2ccccc2)N2Cc3ccccc3C2=O)cc1	-34*	0	-3	0	4
COc1ccc(N2C(=O)CSC23C(=O)N(CC(=O)NC2CCCCC2)c2ccccc23)cc1 (stereo unspecified)	8	0	-9	-1	1
Cc1c(/C=N\NC(=O)c2ccc(F)cc2)cnn1C	-22	0	0	2	1
CCOc1ccc(CCNC(=O)c2cccc(-n3cnnn3)c2)cc1OCC	-31*	0	-1	-9	4
COc1ccc(NC(=O)Cn2c(=O)n(Cc3ccccc3)c(=O)c3oc4ccccc4c32)cc1Cl	8	0	0	1	0
CN(C)S(=O)(=O)c1cccc(CSCc2cccc(S(=O)(=O)N(C)C)c2)c1	-36*	2	1	-8	23
O=C(COC(=O)COc1ccccc1)Nc1ncc([N+](=O)[O-])s1	9	0	1	-8	6
COc1cc(S(=O)(=O)N2CCCCC2)ccc1NC(=O)c1ccccc1Cl	-18	-1	-1	-3	2
NCCCC(=O)N1c2ccccc2Sc2ccc(Cl)cc21	6	3	18	4	5
CCc1nnc(NS(=O)(=O)c2ccc(NC(=S)NC(=O)c3ccc(OC)cc3)cc2)s1	-32*	0	1	11	2
CCC(=O)N1CCc2cc(Br)cc(S(=O)(=O)N3CCC(C(=O)Nc4ccccc4CC)CC3)c21	-4	0	-7	-1	1
COc1ccc(NC(=O)COc2cccc(C(F)(F)F)c2)cn1	2	0	23	0	0
O=C(NCCc1ccccc1)c1cnc2sc(N3CCCCCC3)nn2c1=O	3	0	1	-5	1
COc1cccc(C(=O)N/N=C(/c2ccccc2)c2ccccn2)c1	-62*	0	-8	-2	4
COc1ccc(C(=O)NC2CC2)cc1OC1CCN(Cc2ccccc2F)CC1	-53*	-1	-1	-4	2
Oc1ccc(Br)cc1/C=N/NC(=S)NCCc1ccccc1	17	0	2	-9	3
CNCC[C@H](Oc1cccc2ccccc12)c1cccs1	-27	5	9	-1	61*
CC(=O)c1ccc(S(=O)(=O)N2CCN(C(=O)c3ccc(-n4cncn4)c([N+](=O)[O-])c3)CC2)cc1	-50*	0	6	-3	0
OC[C@H]1O[C@@H](O[C@@H]2[C@@H](CO)O[C@@](O)(CO)[C@H]2O)[C@H](O)[C@@H](O)[C@H]1O	-36*	2	5	-7	-1
Fc1ccc(-[n+]2nc(Nc3ccccc3)sc2-c2c(Cl)cccc2Cl)cc1	-27	3	-9	-5	49*
O/C(=C\c1ccc2ccccc2n1)c1ccc(O)cc1O	12	16	4	-4	71*
COc1ccc(NC(=O)CSc2nc(-c3ccc(F)cc3)[nH]c2-c2ccc(C)cc2)cc1OC	-18	1	-5	-1	3
CC1OC(OC2C(OC3C(O[C@H]4CC[C@]5(C)C6C=C[C@]78OC[C@@]9(CC[C@@H](C)[C@H](C)C97)[C@H](O)C[C@@]8(C)[C@]6(C)CC[C@H]5C4(C)C)OC(C)C(O)C3O)OC(CO)C(O)C2O)C(O)C(O)C1O (stereo partly specified)	35	59*	-17	16	394*
CCNC(=O)c1c(NC(=O)COc2ccc(F)cc2)sc2c1CCCC2	-10	0	-1	-2	-1
SMILES	D1 antag	TRHR ag	TRHR enhancer	D1 PAM	D1 agonist
COc1cccc(OC)c1C(=O)Nc1sc2c(c1C(N)=O)CCN(Cc1ccccc1)C2	8	11	2	-4	20
CC(C)c1onc(C(=O)NCc2ccccn2)c1[N+](=O)[O-]	-6	0	31*	0	0
CCc1nc(NCC2CCCO2)c(C#N)c2c1COC(C)(C)C2 (stereo unspecified)	-35*	-1	8	-2	1
Cc1cccc(NC(=O)c2sc3nc(-c4ccccc4)cn3c2C)n1	-15	5	-3	-2	11
Cc1cc(C)c(NC(=O)Cn2c(=O)nc(-c3ccccc3)c3cc(Cl)ccc32)c(C)c1	-4	-1	-5	0	-1
CC(Sc1nc2ccccc2c(=O)n1C)C(=O)N(C)C1CCCCC1 (stereo unspecified)	-11	0	-6	-8	3
Cc1ccc(C(=O)N2CCCC(CCC(=O)N3CCN(c4ccccn4)CC3)C2)cc1C (stereo unspecified)	-39*	-1	-5	-5	7
Cn1cc([N+](=O)[O-])c(C(=O)Nc2nc(-c3ccc(Cl)cc3)cs2)n1	-48*	0	3	3	28
Cc1cc(C)n(-c2ccc(C(=O)OCC(=O)NC(c3ccccc3)c3ccccc3)cc2)n1	-12	3	-4	-6	31*
COC(=O)c1c(-c2ccccc2)csc1NC1=NS(=O)(=O)c2ccccc21	-4	0	32*	6	11
CSC1=C(C#N)C(c2ccccc2)C(C(C)=O)=C(C)N1 (stereo unspecified)	4	0	10	4	0
CC(NC(=O)COC(=O)c1ccco1)c1ccccc1 (stereo unspecified)	-12	0	11	-1	3
COc1ccc(C2SCCN2C(=S)Nc2cccc(C(F)(F)F)c2)cc1 (stereo unspecified)	-36*	0	14	-9	56*
Cc1ccc2c(CNCc3ccc(C)o3)c(C(=O)O)n(Cc3ccccc3C)c2c1	12	0	12	5	0
Cc1ccc(NC(=O)C2(C)Cc3ccccc3C(=O)O2)c(C)c1 (stereo unspecified)	-4	1	50*	0	8
Cn1nccc1C(=O)NC1CCN(Cc2ccccc2)CC1	-20	0	-1	-5	2
NC1=NC2(CCN(Cc3ccccc3)CC2)n2c(nc3ccccc32)N1	-43*	1	3	-10	1
COc1cc(C(=O)NCC(=O)N/N=C/c2ccccn2)cc(OC)c1OC	6	1	35*	1	-2
O=C(COC(=O)C1CCCCC1)Nc1ccc(N2CCCCC2)cc1	-30*	0	-4	-1	-1
CCC(=O)N1CCN(c2ccc(NC(=O)COc3ccccc3[N+](=O)[O-])cc2)CC1	-11	0	12	-4	31*
COc1ccc(C(=O)Oc2ccc(C3NC(=O)c4c(sc5c4CCN(C)C5)N3)cc2OC)cc1 (stereo unspecified)	-9	50*	7	-3	17
